FLuc modulator = inhibits or activates purified firefly luciferase, miR-21 counter-screen. 6.9% of 360,000 active. purified FLuc, Km substrates, luminescence inhibition. AID 588342. Potency, µM (series often up to 57.5 µM), actives largely listed as inhibitors; note: nearly all actives have a fitted effect of over 55% in size
Target sequence (P08659 whole entry, looked up): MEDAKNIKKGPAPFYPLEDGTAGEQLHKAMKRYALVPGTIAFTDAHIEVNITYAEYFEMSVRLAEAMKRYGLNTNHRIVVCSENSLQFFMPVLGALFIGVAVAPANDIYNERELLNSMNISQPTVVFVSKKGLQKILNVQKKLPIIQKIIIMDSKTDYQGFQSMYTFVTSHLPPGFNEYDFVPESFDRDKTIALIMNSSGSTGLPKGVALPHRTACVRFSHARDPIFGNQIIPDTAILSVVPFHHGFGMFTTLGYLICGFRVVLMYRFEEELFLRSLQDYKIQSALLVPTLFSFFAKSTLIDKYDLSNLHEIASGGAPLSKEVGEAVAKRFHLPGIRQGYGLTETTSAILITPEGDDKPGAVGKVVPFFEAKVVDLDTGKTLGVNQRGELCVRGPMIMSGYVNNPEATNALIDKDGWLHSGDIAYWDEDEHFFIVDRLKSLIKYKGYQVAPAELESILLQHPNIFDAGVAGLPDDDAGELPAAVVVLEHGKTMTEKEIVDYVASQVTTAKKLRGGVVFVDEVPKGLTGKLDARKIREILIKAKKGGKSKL
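Biochemical qHTS of compounds, final roughly 60 µM downward over six points, against 10 nM purified firefly luciferase using Km concentrations of substrates (10 uM D-luciferin, 10 uM ATP) in Tris acetate pH 7.5 buffer; luminescence output.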
ELG1 DNA repair = ELG1-dependent DNA repair inhibition; HEK293T ELG1-luciferase reporter, luminescence, 16 h; DNA damage induced by 5-fluorouridine; Potency, µM (highest dose often 46.1 µM), hits mostly inhibitors; 2.3% of 330,000 active; AID 504467; note: nearly all actives have a fitted effect of over 55% in size
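5-Fluorouridine DNA damage + compound/DMSO, 2,000 cells/well, 16 h, 37 °C/5% CO2. ONE-Glo, 30 min RT, luminescence. Readout = decrease in reporter signal.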
NPC1 prom act = NPC1 promoter activation | Huh7 NPC1 promoter luciferase reporter, 24 h | Potency, µM (series often up to 9.22 µM), hits mostly activators | 2.4% of 320,000 active; note: nearly all actives have a fitted effect of over 60% in size
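Stable NPC1-promoter luciferase Huh7 line; cpd (DMSO) 24 h, 37 °C, 5% CO2; Amplite luciferase reagent 10 min RT; luminescence readout. qHTS format.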
Rab9 promoter act = activators of Rab9 promoter | AID 485297 | Potency, µM (series often up to 9.22 µM), hits mostly activators | 2.8% of 320,000 active | Huh7 Rab9 promoter-luciferase reporter, luminescence, 24 h; note: nearly all actives have a fitted effect of over 60% in size
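Luminescence read-out: Huh7 cells stably expressing Rab9-luciferase, treated 24 h with compound at 37 °C, then lysed with luciferase reagent for 10 min at ambient before reading.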
SMN2 splice enh = enhancers of SMN2 splice variant expression; AID 1458; 2.8% of 210,000 active; HEK293 SMN2-luciferase splicing reporter, luminescence, 30-36 h; Potency, µM (series often up to 46.1 µM), usual class: activators; note: nearly all actives have a fitted effect of over 55% in size
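HEK293 cells carry an SMN2 minigene-luciferase reporter in which exon 7 inclusion puts luciferase in frame. Cells were seeded at 2000 cells/well, attached for 10-12 hours, then exposed to compounds for 30-36 hours at 37C before ONE-Glo luminescence.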
ELG1 genotox = inducers of genotoxicity in HEK293T ELG1-luciferase cells. HEK293T ELG1-luciferase reporter, luminescence, 16 h. Potency, µM (titrated, usually from 46 µM), actives largely listed as activators. 1.3% of 330,000 active; note: nearly all actives have a fitted effect of over 60% in size
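HEK293T cells expressing luciferase-tagged ELG1 were exposed to compound or DMSO vehicle for 16 hr at 37 °C and 5% CO2. Luciferase activity was then measured with ONE-Glo after 30 min at room temperature.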
Hits are given with their value; - = inactive; ? = inconclusive; . = no result shown; [ ] = dose if it differs, or a comment. In the library only some 9.2% were active in any assay of this set; here they are far more common. Calls come from the whole dose curve; as a rule, active = well fitted curve in the direction sought with a large enough effect; inconclusive = small, poorly fitted or top-dose-only effect, or another doubt; inactive = no such curve, though single readings can be large; an effect the other way counts as inactive or inconclusive.

SMILES	FLuc modulator	ELG1 DNA repair	NPC1 prom act	Rab9 promoter act	SMN2 splice enh	ELG1 genotox
CCCC(C(=O)NC1CCCC1)N(CC1CCCO1)C(=O)CNS(=O)(=O)c1ccc(F)cc1 (centres undefined)	-	-	-	-	.	-
COc1cc(O)oc1C=Nc1ccccc1	-	-	-	-	-	-
COc1ccc(OC)c(-c2cnc(OC(C)(C)C)nc2OC(C)(C)C)c1	-	-	-	-	?	-
COc1cc(/C=C/C(=O)N2CCN(Cc3ccccc3)CC2)cc(OC)c1OC	-	-	-	-	.	-
CCOc1ccc(/C=C2/Sc3ccc(C(=O)NCC4CCCO4)cc3N(C)C2=O)cc1OC (centres undefined)	-	18µM	-	-	.	-[9.26 µM]
CCOc1ccc(NC2SC(=O)N(Cc3ccccc3)C2=O)cc1 (centres undefined)	-	.	.	.	-	.
CCN(CC)CCN(Cc1cc2cc(C)cc(C)c2[nH]c1=O)C(=S)NCc1ccco1	-	-	-	-	-	-
COc1cc(C(=O)Oc2cccc(Nc3ncnc4ccccc34)c2)cc(OC)c1OC	?	2.91µM	-	-	-	-
CCCN1CCN(S(=O)(=O)c2ccc3c(c2)CCC(=O)N3)CC1	-	-	-	-	.	-
O=C(CCC1N=C2c3ccccc3N=C(SCC(=O)NCC3CCCO3)N2C1=O)NCc1ccc(F)cc1 (centres undefined)	-	-	-	-	.	-
Cc1cc(O)c(C(=O)/C=C/c2ccccc2O)c(=O)o1	-	-	-	-	.	-
Cc1ccc(N=Cc2ccc(N(C)C)cc2)cc1C	0.95µM	-	-	-	-	-
CCCSC1=C(C#N)C2(CCCCC2)C(C#N)=C(N)N1	21µM	-	-	-	.	-
O=C(NCc1ccccc1)c1cccnc1	-	-	-	-	.	-
Cc1csc(NC(=O)c2cc3c(s2)CCC3)n1	0.85µM	?	0.63µM	?	0.79µM	?
O=c1n(S(=O)(=O)c2cccc3cccnc23)c2ccccc2n1S(=O)(=O)c1cccc2cccnc12	-	-	-	-	11.2µM	-
O=C(NCCN1C(=O)S/C(=C\c2ccc(Cl)c(Cl)c2)C1=O)c1ccc2c(c1)C(=O)N(Cc1ccncc1)C2=O	-	9.2µM	-	-	-	-
O=C(C#Cc1ccccc1)c1ccco1	15.1µM	?	-	-	.	-
CC(=O)CC(=O)Nc1ccc(Nc2ccccc2)cc1	?	-	-	-	-	-
O=C(C1CCN(c2nnc(N3CCCC3=O)s2)CC1)N1CCN(Cc2ccc3c(c2)OCO3)CC1	-	13µM	-	-	-	-
CCc1ccc(OCC(=O)Nc2ccncc2)c(Br)c1	3.4µM	?	-	-	.	?
O=[N+]([O-])c1cc(F)c2cccnc2c1O	-	21µM	-	-	.	-
CC(=O)Oc1ccc2c(c1)O/C(=C\c1ccncc1)C2=O	?	-	-	-	.	-
COCCN(C(=O)c1csnn1)C(C(=O)NC1CCCC1)c1ccccc1F (centres undefined)	-	-	-	-	.	-
CC(=O)N1CCN(CC(=O)Nc2ccccc2C(=O)NCc2ccc(C)cc2)CC1	-	-	-	-	.	-
SMILES	FLuc modulator	ELG1 DNA repair	NPC1 prom act	Rab9 promoter act	SMN2 splice enh	ELG1 genotox
O=C(Nc1ccncc1)c1sc2ccccc2c1Cl	?	-	?	?	?	-
COc1ccc(C2=CC(c3cc(Br)ccc3F)n3c(nc4ccccc43)N2)cc1 (centres undefined)	4.3µM	.	.	.	.	.
O=C(COC(=O)CC1CC2CCC1C2)NCc1ccc(F)cc1 (centres undefined)	.	?	.	.	.	-
Cc1cccc(C)c1NC(=O)c1cccc2c1C(=O)N(C1CCCCC1)C2	-	-	-	-	.	-
O=C(NC(=S)Nc1cccc(CO)c1)c1ccc(-c2ccccc2)cc1	?	-	1µM	1.6µM	?	-
Cn1c(=O)c(-c2cc(=O)[nH][nH]2)c(O)c2ccccc21	-	-	-	-	-	-
Cc1[nH]n(-c2ccccc2)c(=O)c1C(=O)Nc1ccccc1	17µM	?	-	-	.	-
CCN1C(=O)[C@H]2[C@@H](c3ccc(-c4cccc(Cl)c4)c(OC)c3)N3CCC[C@@]3(C(=O)OC)[C@H]2C1=O	.	-	.	.	.	-
CC(C)Cc1nn2c(N)c(/C=C3\C=Nc4ccccc43)c(=O)nc2s1	?	-	-	-	-	-
COc1ccc(C(=O)Nc2ccc3c(c2)nc(CCNC(=O)c2ccco2)n3C)cc1	15µM	?	-	-	.	-
Cn1c(/C=C(\C#N)C(N)=S)ccc1-c1ccc(Br)cc1	-	?	?	?	-	?
COc1ccc(-c2csc(N(CCCN(C)C)C(=O)c3ccccc3F)n2)cc1	-	-	-	-	.	-
CCOc1ccc(N=C2NN=C(c3cc(C)n(CC4CCCO4)c3C)CS2)cc1 (centres undefined)	13µM	-	-	?	-	-
Cc1ccsc1C(=O)NCCc1c[nH]c2ccccc12	19µM	?	?	?	.	?
CCCCCCn1ccc(=N)cc1	-	3.66µM	-	-	-	-
c1ccc2c(c1)nc(-c1ccncc1)n2CCNc1nc(CN2CCCCC2)cs1	-	-	-	-	.	-
CC(=O)Nc1ccc2nc(C)n(Cc3ccc(Cl)cc3)c(=O)c2c1	-	?	?	-	13µM	?
COc1cc(OC)cc(C(=O)N[C@H](C(=O)OCc2cc(=O)oc3cc(C)ccc23)C(C)C)c1	8.5µM	?	-	-	-	-
COc1ccc(CN2CC(C(=O)NCCCN3CCCCC3)CC2=O)cc1 (centres undefined)	-	-	-	-	.	-
COc1cccc(NC(=O)c2ccc(CN3CCc4ccccc4C3)cc2)c1	19µM	?	-	-	.	-
CN(C)S(=O)(=O)c1cccc(C(=O)Nc2ccccc2)c1	?	-	-	-	-	-
CCN(CC)C(=O)Cn1c(=O)cc(C)c2c(C)nn(-c3ccc(C)cc3)c21	-	.	.	.	.	.
Cc1ccn(CC(=O)N2CCCC(N3CCN(c4cccc(Cl)c4)CC3)C2)n1 (centres undefined)	-	-	-	-	.	-
CCC(=O)N(Cc1cc2ccccc2[nH]c1=O)c1ccccc1OC	-	-	-	-	.	-
Cc1ccc(-c2csc(NC(=O)CSc3nc(C)cs3)n2)cc1	?	?	?	-	14.1µM	-
SMILES	FLuc modulator	ELG1 DNA repair	NPC1 prom act	Rab9 promoter act	SMN2 splice enh	ELG1 genotox
O=C(Oc1ccccc1)c1cc2ccccc2oc1=O	15µM	-	-	-	-	-
O=C(CCn1c(=O)c2cccn2c2ccc(F)cc21)NCCc1ccc(Cl)cc1	-	.	.	.	.	.
C=CCOc1ccc(/C=C/C(=O)N2CCCN(S(=O)(=O)c3c(C)noc3C)CC2)cc1	?	?	-	-	.	-
Cn1c2ccccc2c(=O)c2cc(C#Cc3ccccn3)ccc21	3µM	?	2.5µM	5µM	.	?
Cc1ccc(S(=O)(=O)Nc2ccc(N3CCOCC3)nc2)cc1	-	-	-	-	-	-
COc1ccc(C(=O)CC(SCC(NC(C)=O)C(=O)O)c2ccc(Cl)cc2)cc1OC (centres undefined)	-	?	-	-[1.84 µM]	.	-
COc1ccccc1C(=O)COC(=O)COc1cccc2c1OC(C)(C)C2	4.78µM	?	2µM	2.51µM	.	9.2µM
O=[N+]([O-])c1cc(-c2nc(-c3ccccc3)no2)ccc1N1CCOCC1	-	.	.	.	.	.

Assay outcomes: PubChem, National Center for Advancing Translational Sciences (NCATS)
